The supplement of paper PMC3334620
Over roughly 33,000 sequences, “E-score (-0.5 to 0.5)” has its median near -0.036; the highest 2% begin near 0.37. This excerpt belongs to a sample that is enriched for the highest values.

molecular target: T1, Yer064c (UniProt P40041); experiment: PBM E-score (8-mer binding enrichment) (E-score (-0.5 to 0.5)); higher = stronger / more preferred TF binding; conditions: protein concentration: 200 nM; construct: GST-full length
T1 sequence: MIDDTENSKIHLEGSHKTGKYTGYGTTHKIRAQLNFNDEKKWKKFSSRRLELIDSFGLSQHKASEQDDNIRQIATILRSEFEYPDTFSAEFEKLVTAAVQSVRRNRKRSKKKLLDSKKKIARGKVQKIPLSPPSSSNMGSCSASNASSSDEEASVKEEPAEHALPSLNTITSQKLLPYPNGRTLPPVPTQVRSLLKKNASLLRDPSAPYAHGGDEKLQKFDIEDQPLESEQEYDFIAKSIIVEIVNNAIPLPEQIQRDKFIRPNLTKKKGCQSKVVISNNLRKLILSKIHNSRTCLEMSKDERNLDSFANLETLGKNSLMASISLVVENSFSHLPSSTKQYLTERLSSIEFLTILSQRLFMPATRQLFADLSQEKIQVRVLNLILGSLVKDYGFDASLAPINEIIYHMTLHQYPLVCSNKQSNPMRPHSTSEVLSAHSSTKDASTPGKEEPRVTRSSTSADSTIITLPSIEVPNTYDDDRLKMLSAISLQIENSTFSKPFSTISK
Method: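 Universal 'all 10-mer' protein binding microarrays (Agilent AMADID 015681) probed with GST-tagged S. cerevisiae TFs (full-length or DBD) made by in vitro transcription/translation (PURExpress), about 100-200 nM. Bound TF was detected with fluorescent anti-GST. Each ungapped 8-mer (which stands for itself and its reverse complement) is scored by the PBM enrichment score (E-score), a modified Wilcoxon-Mann-Whitney statistic from -0.5 to +0.5, computed with the Universal PBM Analysis Suite. Scale: above 0.35 generally sequence-specific binding.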

Sequence | PBM E-score
CCATAGTC | 0.396
CGATGAAA | 0.0671
AATCTTAC | 0.183
ATTCAGAA | 0.139
CTCAGTCA | 0.436
CACTCAGC | -0.0645
CCTAATCC | -0.33
CGCACATC | 0.00301
GGTCAGGA | -0.138
AACACCAT | -0.0344
CCGGGTGA | 0.176
CATAGTCA | 0.466
CGTCACTC | -0.0803
AATGACCG | -0.203
ATCCTTAG | -0.107
ACCAAGAG | -0.00272
CTGGATTC | 0.00174
GTGTTCAA | 0.0916
CATTAGTC | 0.421
CCGAATCA | 0.348
AATGACAG | -0.045
CGGTAGAG | -0.118
GCCAAAAA | 0.0564
GACTCTTA | 0.428
CATAGGCC | -0.158

Sequence | PBM E-score
ATAGTAAT | 0.291
ATGCGAAG | -0.0967
GAGTTCTA | 0.0136
CTCAACCA | 0.152
CGTGATAC | -0.131
CACTCTCA | -0.0477
GTAGAGCA | -0.0431
GACTATAA | 0.389
AAACACCT | 0.129
GCTGAGTA | 0.212
AGTGACAA | 0.0598
CACTACGA | 0.0996
GACTCCTA | 0.443
CATCCTAA | 0.0625
ATAGAGTA | 0.134
AATCAGGC | 0.306
AGTCTTCC | 0.432
AGAGTCCG | 0.212
ACATCTGG | -0.137
ATAGTCCG | 0.316
AGACTGAA | 0.241
ATCGAGTC | 0.389
ATTGACTG | 0.275
ACTTTCTG | 0.208
AAGATGAC | 0.312

Sequence | PBM E-score
AGGGCTGC | -0.346
ATGATTTC | 0.403
CGACTCTC | 0.381
AACTTTGG | -0.0438
CACAGTCA | 0.411
TGTCTTAA | -0.0134
AGTTGCCC | 0.00742
TACTAGGA | 0.0896
AGTGAGTG | 0.0771
ACATAGTC | 0.386
TACTTCTA | 0.0324
GCGAATCC | -0.066
AACTGACT | 0.404
TATCACCA | -0.0277
AGACACTG | 0.0291
ATAGAGTC | 0.371
CTTAGTTC | 0.0883
AATCATGC | 0.432
AGTCTCCC | 0.382
GCTTTCAA | 0.0808
CCGCAAGC | -0.268
AGGCGACC | -0.191
TGCTGAAA | -0.0596
GAATCATA | 0.464
AGAGTCGA | 0.291

Sequence | PBM E-score
GCTCTCCA | -0.226
AACTCGCC | -0.0941
AATCAAAT | 0.23
GTATCATA | 0.0771
CGCTCTAG | -0.196
GACTAAAC | 0.435
ACCTCCAA | 0.0762
ACAGTCAT | 0.453
GTCAATCA | 0.389
ACACTCGC | 0.111
ATTTAGGG | -0.0441
AGACTCCC | 0.32
AAGAGTCA | 0.489
AACAACAT | -0.0999
GATCACAC | 0.178
AGATGACT | 0.487
CACTCAGA | 0.0961
AAGCCAGC | -0.181
CGGGCTCC | -0.307
GAAGAGTA | 0.0801
GGTCATAA | 0.081
AGACTAAG | 0.383
GCAGTCAA | 0.281
CAAGAGTG | -0.108
TAAGACCA | 0.112

Sequence | PBM E-score
CACTCAAA | 0.107
GGTGAAAA | -0.106
AGTACCAC | 0.0908
CCGCCGCA | -0.299
CATCATCG | 0.125
GGATTAAA | 0.205
GCGACCCC | -0.237
CATAGTCG | 0.374
GTGTGCGA | 0.0296
CATCATTC | 0.0981
AATCACTC | 0.385
ACTGACTC | 0.461
CAGACGAG | -0.0357
GATGAACC | 0.0652
CGATCGTA | 0.05
CAGTAAAA | -0.0284
CAGAACTG | 0.139
CTCGAGAC | 0.163
AGGGAGTG | -0.175
CGACTCTA | 0.343
CTCGAGTA | 0.109
AGTGATAT | -0.134
CAGTCAAA | 0.254
AGGATTTC | -0.125
CTTTAGTA | 0.14

Sequence | PBM E-score
GACTAGTC | 0.408
CCTTGGAA | -0.185
AGATAGTC | 0.403
GATCCGCC | -0.041
AAGGGAGA | 0.039
ACTGTGAT | 0.165
CGCTATTC | -0.0435
ACGGCCAG | -0.206
ATTAATCA | 0.441
AATCACAC | 0.39
AGTAGTAA | 0.156
GCGTTGCC | -0.252
GGGCCCGA | -0.142
GGATCGTA | -0.118
CTAGCACA | -0.147
CCCCTGCC | -0.204
CCTGATGC | -0.0643
CGAAGTCG | 0.286
ATAGTCAC | 0.481
AGCGACTA | 0.391
AACGACAC | -0.105
AAAACGGT | -0.155
GGTAGTGA | 0.0671
AAGCGGGA | -0.239
CCTCATCC | -0.323

Sequence | PBM E-score
CACTCTCC | -0.0733
CCCGACTA | 0.314
ACGATTAC | 0.185
CAAAAGAG | 0.0455
CTTTAACA | -0.0802
AAATGATA | 0.104
AAGACACA | 0.0498
ACGCACAG | -0.247
GTAAGTAA | 0.0006
CCGTCATA | 0.0861
AATTGACT | 0.391
TCCCTTCA | 0.091
AGCAAAAC | -0.0941
GATTCTCA | 0.221
TCTCCCCA | -0.153
GAAAGTCA | 0.428
ACAACTCT | 0.175
AGGAATCC | -0.0672
ACGTGACG | -0.176
TCAAAAAA | 0.16
CCCCTGAC | 0.173
AAAGTCAG | 0.323
